This is a sample that favours compounds with a hit; in the whole collection about 19% have one here.
TGFb SMAD3 inh: qHTS for Inhibitors of TGF-b | HepG2 CAGA-GFP TGF-b/SMAD3 reporter, GFP fluorescence, 18 h; TGF-beta stimulated, 500 pg/mL final | 1.2% of 410,000 active | Potency, µM (doses to about 46.1 µM), inactives show top-dose activity, negative = inhibition, most hits filed as inhibitors | AID 588855, 2011; further: potency means the concentration at half of the fitted maximal effect; on the % scale 0 is the no-effect control and ±100 the full control effect; nearly all actives have a fitted effect of over 65% in size
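Inhibition was scored as loss of TGF-beta-induced (500 pg/mL final, 18 hours, 37 degrees C) GFP in HEPG2 cells carrying a CAGA-GFP reporter, in DMEM with 1% FBS. Well GFP was summed per cell; Activity was normalised to unstimulated and stimulated DMSO wells, then concentration-response fitting.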
HepG2 tox: qHTS for Inhibitors of TGF-b: Cytotox Counterscreen. HepG2 CAGA-GFP viability, ATP luminescence, 18 h. Potency, µM (doses to about 46.1 µM), for inactives: top-dose activity change, negative = cytotoxicity, hits mostly cytotoxic. 0.76% of 410,000 active. AID 588856, 2011; further: potency means the concentration at half of the fitted maximal effect
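HepG2 CAGA-GFP cells (1000/well, DMEM with 1% FBS) received compound, then TGF-beta at 500 pg/mL final, and were incubated 18 hours at 37 degrees C. Viability was read by CellTiter-Glo luminescence. Media-only wells were set as complete cell-killing and DMSO as no toxicity.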
TDP1 cell noCPT: qHTS for Inhibitors of human tyrosyl-DNA phosphodiesterase 1 (TDP1): qHTS in cells in absence of CPT. DT40 Tdp1-/- hTDP1 cells, no CPT, ATP luminescence, 48 h. Potency, µM (highest dose often 46.2 µM), for inactives: top-dose activity change, negative = growth inhibition, actives largely listed as inhibitors. 15% of 420,000 active. AID 686978, 2013; further: potency means the concentration at half of the fitted maximal effect; on the % scale 0 is the no-effect control and ±100 the full control effect; nearly all actives have a fitted effect of over 55% in size
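Cells were dispensed at 400 per well, compounds added by pin tool, plates incubated ≥48 hr at 37 °C, then CellTiter-Glo added for 30 min at room temperature before luminescence reading. Line: DT40 Tdp1-/- complemented with hTDP1; camptothecin omitted.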
TDP1 cell CPT: qHTS for Inhibitors of human tyrosyl-DNA phosphodiesterase 1 (TDP1): qHTS in cells in presence of CPT; Potency, µM (top dose mostly 46.2 µM), for inactives: at the top dose activity change, negative = growth inhibition, usual class: inhibitors; 12% of 420,000 active; AID 686979, 2013; chicken DT40 Tdp1-/-;hTDP1 cells + 20 nM CPT, ATP luminescence, 48 h; further: potency means the concentration at half of the fitted maximal effect; on the % scale 0 is the no-effect control and ±100 the full control effect; nearly all actives have a fitted effect of over 55% in size
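Cell growth measured by CellTiter-Glo luminescence after a minimum 48 h, 37 C compound exposure with 20 nM CPT in Tdp1-knockout DT40 cells stably expressing hTDP1, seeded 400/well; qHTS titration format.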
TDP1 inh: qHTS Assay for Inhibitors of Tyrosyl-DNA Phosphodiesterase (TDP1). 0.28% of 350,000 active. AID 485290, 2010. Potency, µM (highest dose often 130 µM), for the others: top-dose activity change, negative = inhibition, hits mostly inhibitors. recombinant TDP1, AlphaScreen DNA substrate cleavage. Tyrosyl-DNA phosphodiesterase 1 (Homo sapiens), Q9NUW8; further: potency means the concentration at half of the fitted maximal effect; on the % scale 0 is the no-effect control and ±100 the full control effect; nearly all actives have a fitted effect of over 40% in size
Target sequence (Q9NUW8 whole entry, looked up): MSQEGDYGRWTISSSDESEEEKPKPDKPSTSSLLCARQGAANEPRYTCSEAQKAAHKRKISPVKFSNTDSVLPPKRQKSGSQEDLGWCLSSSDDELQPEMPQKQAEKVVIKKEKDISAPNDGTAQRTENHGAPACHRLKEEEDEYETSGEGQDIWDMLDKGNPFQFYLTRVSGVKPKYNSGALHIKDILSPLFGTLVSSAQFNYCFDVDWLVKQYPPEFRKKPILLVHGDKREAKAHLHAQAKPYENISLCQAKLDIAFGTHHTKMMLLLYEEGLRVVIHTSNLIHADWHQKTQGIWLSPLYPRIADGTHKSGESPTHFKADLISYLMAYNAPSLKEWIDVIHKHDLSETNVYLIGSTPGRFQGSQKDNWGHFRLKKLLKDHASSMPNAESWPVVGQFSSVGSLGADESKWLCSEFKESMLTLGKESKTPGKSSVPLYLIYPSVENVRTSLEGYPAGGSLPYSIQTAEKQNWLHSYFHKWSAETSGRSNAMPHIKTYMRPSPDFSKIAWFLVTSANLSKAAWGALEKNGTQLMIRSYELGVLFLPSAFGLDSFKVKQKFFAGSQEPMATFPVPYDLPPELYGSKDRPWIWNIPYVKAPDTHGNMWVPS
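Enzyme-compound mixtures sat 15 min at room temperature, followed by a 5 min reaction with 15 nM final substrate and 10 min with AlphaScreen beads. Recombinant human Tdp1 was used at 1 nM final.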
IL1B secr inh: qHTS for Inhibitors of Inflammasome Signaling: IL-1-beta AlphaLISA Primary Screen; AID 743279, 2014; 4.7% of 360,000 active; THP-1 LPS/ATP IL-1B secretion, AlphaLISA, 16 h; active compounds read low; activity change, % at 57.5 µM; in the data active means activity change below about -50%; inconclusive means mostly about -30% to -49%; further: on the % scale 0 is the no-effect control and ±100 the full control effect
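THP-1 cells pretreated 1 hr with compounds (up to 57.5 uM final), then stimulated with LPS (250 ng/mL final) plus ATP (1.25 mM final); secreted IL-1B measured by AlphaLISA after 16 hr, decreased signal indicating inhibition.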
Numbers without * were called inactive; ? = inconclusive; nt = no result shown; [ ] = another dose, or the depositor's remark. Unless noted, the call rests on the fitted dose curve; in most records, active means well fitted curve in the direction sought with a large enough effect; inconclusive means small, poorly fitted or top-dose-only effect, or another doubt; inactive means no such curve, though single readings can be large; an effect the other way counts as inactive or inconclusive.

SMILES | TGFb SMAD3 inh | HepG2 tox | TDP1 cell noCPT | TDP1 cell CPT | TDP1 inh | IL1B secr inh
COc1ccc(N2C(=NC(=O)CC3CCCCC3)SC3CS(=O)(=O)CC32)cc1 (centres undefined) | 2% | 2% | 1% | -24% | 4% | 31
CCOC(=O)c1ccc(-c2c(-c3ccccc3OC)sc3cc4c(cc23)OCO4)cc1F | 0% | -17% | ? | ? | -4% | 56
CCCCCCSc1cccc(-c2nc3cc(C)ccn3c2NC2CCCCC2)c1 | ? | -22% | 16µM* | 21µM* | -1% | -74*
O=C(Nc1ccc(C(O)(C(F)(F)F)C(F)(F)F)cc1)c1ccc(Cl)c([N+](=O)[O-])c1 | ? | -75% | 18µM* | 12µM* | 5% | -101*
FC(F)(F)c1ccnc(NCc2ccc(Cl)cc2)n1 | ? | -22% | -29% | -16% | nt | -55*
Cc1nc2nc(SCC(=O)c3cccc([N+](=O)[O-])c3)[nH]c2cc1Br | ? | -21% | 18µM* | ? | 0% | 3
COc1cccc(/C=c2/[nH]c(=O)/c(=C\c3cccc(OC)c3OC)[nH]c2=O)c1OC | 7% | -3% | ? | ? | nt | nt
CNC(=O)C1(C(F)(F)F)C/C(=C/CCO)CCCO1 (centres undefined) | -4% | 5% | nt | nt | 6% | nt
Cc1cccc(C)c1NC(=O)CCCCCC1NC(=O)NC1C (centres undefined) | -3% | 24% | 22% | 2% | 9% | -55*
O=C(c1ccco1)N1CCN(CCCCN2C(=O)c3ccccc3C2=O)CC1 | -3% | -29% | -2% | -15% | 8% | -69*
CC(C)c1ccc(C(C)NCCS(=O)(=O)c2ccc(Cl)cc2)cc1 (centres undefined) | ? | -31% | 12µM* | 21µM* | 4% | -77*
Cc1cccc(CNCCn2cc(C(=O)Nc3ccccc3)nn2)c1 | nt | nt | -11% | -19% | nt | nt
CN(CCOc1cccc2ccccc12)Cc1ccccc1 | -18% | -1% | -4% | -2% | 6% | 3
CCC(c1nc2ccccc2[nH]1)n1c(=O)c(-c2cccnc2)nc2ccccc21 (centres undefined) | nt | nt | -27% | 5% | nt | -3
COc1ccc(-c2cc(C(F)(F)F)nc(SCC(=O)NCc3ccc(Cl)cc3)n2)cc1 | 1% | 1% | ? | -2% | -1% | nt
COc1ccc([N+](=O)[O-])cc1NC(=O)C(C)N1CCCC1 (centres undefined) | -9% | -10% | -14% | 14% | -9% | 6
CCOC(=O)c1c(-c2ccc(OC)cc2)csc1NC(=O)C1CCCO1 (centres undefined) | 12% | -16% | ? | ? | -1% | -20
CCOC(=O)/C(=N\Nc1ccccc1Cl)N1CCN(c2ccccc2OC)CC1 | -1% | -36% | ? | ? | 0% | -8
O=C(Nc1cc(Cl)cc(Cl)c1)C1CCC(=O)N1Cc1ccccc1Cl (centres undefined) | -8% | -46% | ? | 23µM* | 0% | ?
CSc1ccc(CCNC(=O)CCc2c(C)nc3c(-c4ccccc4)c(C)nn3c2C)cc1 | ? | -35% | 21µM* | ? | 9% | nt
CC(C)(C)OC(=O)N1CCC(c2c(C(=O)NCCCN3CCc4ccccc4C3)cnn2-c2ccccc2)CC1 | ? | -39% | 23µM* | ? | 4% | nt
O=c1c2ccccc2sc2ccc(NCCCN3CCOCC3)cc12 | -2% | -63% | 23µM* | ? | nt | 0
O=C(Nc1ccc(Br)cc1F)c1ccc2nc(CCc3ccccc3)oc2c1 | 21% | 0% | 12µM* | 7.3µM* | 1% | nt
O=C(O)c1cccc(C(=O)O)c1Br | -3% | -1% | 6% | 4% | nt | 10
O=C(Nc1ccc(Br)cn1)c1coc(=O)c(Br)c1 | -16% | -175% | 3.7µM* | 1.5µM* | nt | ?
SMILES | TGFb SMAD3 inh | HepG2 tox | TDP1 cell noCPT | TDP1 cell CPT | TDP1 inh | IL1B secr inh
Cc1cc(OCC(=O)NC2CC2)c2c(C)c(C)c(=O)oc2c1 | 5% | 3% | ? | -5% | 1% | -1
COc1cccc(NC(=O)C2CCCN(S(=O)(=O)c3cccc4nsnc34)C2)c1 (centres undefined) | 1% | -24% | 16µM* | ? | 6% | -8
CC(=O)Nc1ccc(S(=O)(=O)Nc2cccc(-c3cn4cccnc4n3)c2)cc1 | 2% | 8% | -10% | -23% | -5% | -18
COc1ccc(NC(=O)CC2C(=O)N(c3ccc(C)cc3)C(=O)N2CCc2ccccc2)cc1 (centres undefined) | ? | -25% | 15µM* | 15µM* | 6% | nt
Nc1ccn([C@@H]2O[C@H](CO)[C@@H](OP(=O)(O)O)[C@H]2O)c(=O)n1 | nt | nt | 1% | 5% | 13% | nt
COCCCn1c(=N)c(C(=O)NCc2cccnc2)cc2c(=O)n3cc(C)ccc3nc21 | 0% | 0% | 3% | 1% | nt | nt
Cc1ccc(NC(=O)c2cc(-c3ccccc3)n[nH]2)cc1 | -1% | 2% | 15% | -12% | nt | -75*
CC(C)C[C@@H](CN1CCC[C@@H]1CN1C(=O)C(=O)NC[C@@H]1Cc1ccccc1)N1C[C@H](Cc2ccccc2)N(CC2CCCCC2)C(=O)C1=O | nt | nt | 16µM* | ? | nt | ?
COc1ccc(CNCCC(c2ccc(F)cc2)c2ccc(OC(C)C)cc2)cc1OC (centres undefined) | ? | -105% | 15µM* | 16µM* | 6% | -96*
OCCN1CCN(Cc2ccc3c(c2)CN(Cc2ccc4ccccc4c2)CCO3)CC1 | nt | nt | -14% | -6%[9.04 µM] | nt | nt
COCCN1C(=O)N[C@@H](c2cccc(C(F)(F)F)c2)[C@H](C(C)=O)[C@H]1C | ? | 18µM* | -23% | -22% | -1%[12.3 µM] | 11
Cc1ccc(CNC(=O)c2c[nH]n3c(=O)c(Cc4ccc(Cl)cc4)c(C)nc23)cc1 | ? | 13µM* | ? | ? | 10% | nt
Oc1c(C(c2ccc(Cl)cc2)N2CCCC2)sc2nc(-c3ccco3)nn12 (centres undefined) | -7% | 0% | -16% | -13% | 8% | nt
Cc1ccc(C)c(NC(=O)C2CCN(c3nn4c(=O)cc(C)nc4s3)CC2)c1 | -3% | 4% | 0% | -15% | 0% | nt
CCOc1cccc2sc(N(CCN(C)C)C(=O)c3ccc4c(c3)OCCO4)nc12 | -7% | -1% | -29% | ? | 7% | 6
Cc1ccccc1N(CC(=O)Nc1ccccc1C(=O)NCc1ccco1)S(=O)(=O)c1ccccc1 | 0% | 0% | 16µM* | ? | 1% | -3
O=C(c1cc(=O)c2ccccc2o1)N1CCN(c2cccc(Cl)c2)CC1 | 7% | 2% | ? | ? | -3% | -11
